According to PubChem BioAssay:

Assay: JC-1 mitochondrial signal, unstimulated MM1S myeloma – cell-based, JC-1 fluorescence, 24 h, 100 nL compound, profiling panel (AID 1170); further: test concentration not given here
Settings: MM1S mitochondrial potential, higher = more signal

| Structure (SMILES) | z-score |
| --- | --- |
| C=C(CCCC)/C(=C/C[C@H](OC(C)=O)c1cccc(OCCO)c1)c1cnc2ccccc2c1 | -0.209 |
| O=C(NC1CC1)[C@@H]1c2ccccc2C(=O)N(CC23CC4CC(CC(C4)C2)C3)[C@H]1c1ccc(CO)cc1 | -0.467 |
| C=CC[C@@]12N=C(c3ccc(OCCCO)cc3)O[C@@H]1c1ccccc1N(CCC)C2=O | -0.994 |
| C=CCOC(=O)[C@@H]1[C@H]2C(=O)O[C@H](c3ccccc3)[C@H](c3ccccc3)N2[C@H](c2ccc(OCCOC(=O)[C@H]3C[C@H]4C(=O)NCC(=O)N4[C@H]3c3cccc(OCCO)c3)cc2)[C@@]12C(=O)Nc1ccc(I)cc12 | -1.27 |
| COC(=O)C(CC#Cc1ccc2c(c1)[C@]1(C(=O)N2)[C@H](C(=O)N2CCc3cc(OC)c(OC)cc3C2)[C@H]2C(=O)O[C@H](c3ccccc3)[C@H](c3ccccc3)N2[C@@H]1c1ccccc1OCCO)C(=O)OC | -1.42 |
| C=CCOC(=O)[C@@H]1[C@H]2C(=O)O[C@H](c3ccccc3)[C@H](c3ccccc3)N2[C@H](c2ccc(OCCOC(=O)[C@H]3C[C@H]4C(=O)N[C@@H](CCCCN(C)C)C(=O)N4[C@H]3c3ccc(O)cc3)cc2)[C@@]12C(=O)Nc1ccc(I)cc12 | -0.933 |
| COc1ccc([Si](C)(C)[C@@H]2[C@@H](CC(=O)N3CCC[C@H]3CO)O[C@]3(C(=O)N(Cc4ccc(N5CCOC5=O)cc4)c4ccccc43)[C@H]2C)cc1 | -1.75 |
| CC1CC/C=C\[C@H]2OC34C=CCN(c5ccc6ccccc6c5)C(=O)[C@H]3N(C(C)CO)C(=O)[C@@H]4C2C(=O)O1 (stereo partly drawn) | -0.532 |
